Test [1] is described as follows: hit retest on RPL19A-GFP reporter strain – cell-based, S. cerevisiae, flow cytometry, cherry picks, mother/daughter gates, confirmation (AID 2270;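 active = GFP response below 50% of the DMSO control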). Particulars: 3 h, at 10 µM, stronger effect = lower value, 100 = same GFP as DMSO wells. Background: In flow cytometry, cells or beads pass a laser one at a time.
The nature of test [2]: yeast TOR pathway reporter LAP4-GFP change – cell-based, cherry picks, flow cytometry, mother/daughter gates, confirmation (AID 2271;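 active = GFP response above 150% of the DMSO control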;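 also: ratio of sample to DMSO plate mean so 100% equals DMSO level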). Particulars: S. cerevisiae LAP4-GFP strain, 3 h, at 10 µM, stronger effect = higher value.
The nature of test [3]: TOR pathway reporter MEP2-GFP, retest of hits – S. cerevisiae, flow cytometry GFP, cherry picks, confirmation (AID 2272;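 active = GFP response above 150% of the DMSO control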;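 also: ratio of well signal to plate DMSO mean so 100% equals DMSO level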). Particulars: S. cerevisiae MEP2-GFP strain, 3 h, at 10 µM, stronger effect = higher value.
A short description of test [4]: yeast AGP1-GFP fluorescence change, single-dose – cell-based, flow cytometry, S. cerevisiae, cherry picks, confirmation (AID 2273).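 Also: median GFP channel fluorescence over the whole cell population gate.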 The following applies: S. cerevisiae AGP1-GFP strain, 3 h, at 10 µM.
Test [5] can be described thus: TOR pathway CIT2 reporter hit retest – S. cerevisiae, GFP fusion, cherry picks, mother/daughter gates, confirmation (AID 2274). The following applies: S. cerevisiae CIT2-GFP strain, flow cytometry, 3 h, at 10 µM, stronger effect = higher value.
A short description of test [6]: rapamycin-like changes in RPL19A-GFP expression – cell-based, S. cerevisiae, multiplex flow cytometry, primary screen (AID 1862; in the data active = percent of DMSO control GFP below about 86%;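 also: lower values mimic rapamycin by blocking the RPL19A rise seen in DMSO cells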). The following applies: S. cerevisiae RPL19A-GFP strain, flow cytometry fluorescence, 3 h; at 10 µM; stronger effect = lower value.
Test [7] in a line: TOR pathway GLN3 branch reporter MEP2-GFP changes – S. cerevisiae, multiplex flow cytometry, primary screen (AID 1867;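 active = GFP response, as percent of the DMSO control, above the screen-wide mean plus 3 SD, about 139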;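 also: median GFP channel fluorescence of barcode-gated MEP2-GFP cells measured by flow cytometry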). The following applies: S. cerevisiae MEP2-GFP strain, 3 h, at 10 µM, stronger effect = higher value.
Test [8] can be described thus: TOR pathway RTG branch CIT2 reporter changes – S. cerevisiae, GFP fusion, multiplex flow cytometry, primary screen (AID 1870;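 active = percent response above a set limit, the screen-wide mean plus 3 SD, cut at about 130% in these data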;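 also: barcoded CIT2-GFP strain pooled with four other GFP strains with rapamycin as positive control; median GFP fluorescence per well over plate mean of DMSO wells so 100% = DMSO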). The following applies: S. cerevisiae CIT2-GFP expression, 3 h, at 10 µM, stronger effect = higher value.
Test [9] can be described thus: TOR pathway LAP4-GFP level changes – S. cerevisiae, multiplex flow cytometry, primary screen (AID 1873;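 active = GFP signal, as percent of the solvent control, above the screen mean plus 3 SD, about 149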). The following applies: S. cerevisiae LAP4-GFP expression, 3 h, at 10 µM, stronger effect = higher value.
A short description of test [10]: reduced mouse 2C T cell binding to pMHC/ICAM-1 vesicles – MLPCN validation set, flow cytometry, LFA-1/ICAM-1 modulator project, pilot screen (AID 2523;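 active = response below a set limit, under 55% cells CD8-positive and vesicle-bound, and CD8 cells' 90th-percentile brightness under 279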;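 as to vesicle binding response: mean PE anti-B7-1 fluorescence of CD8+ cells relative to row control; 100% = QL9-loaded vesicles with DMSO vehicle in the same plate row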). The following applies: 2C mouse CD8+ T cells, at 7 µM, stronger effect = lower value; double positive events: measured here: CD8+/vesicle+ event percentage.
In test [11] the target is Integrin beta-1 (Homo sapiens) + Integrin alpha-4 (Homo sapiens) (UniProt P13612+P05556). Briefly: alpha4beta1 integrin LIBS antibody binding reduction – U937 cells, HUTS-21 mAb, flow cytometry, validation set, VLA-4 allosteric modulator project, pilot screen (AID 2674;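 active = inhibition above 50%, about 3 SD of the validation set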;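 also: antibody binding induced by the VLA-4 ligand LDV present at three times its Kd; 0% = LDV ligand with antibody and no compound and 100% = antibody without LDV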). Particulars: HUTS-21 LIBS mAb binding, at 6.7 µM, stronger effect = higher value.
Test [12] is described as follows: calorie-restriction mimetic ROS inhibitors, yeast – validation compound set, pilot screen (AID 2706;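 active = superoxide response below 65% of plate, a cut near 3 SD across the whole screen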;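 also: yeast exposed to compound for one week at 30 degrees C before staining; 100% = mean of all compound wells on the same plate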). The following applies: S. cerevisiae aging, superoxide DHE fluorescence; at 10 µM; stronger effect = lower value.
In test [13] the target is Beta-adrenergic receptor kinase 1 (Homo sapiens) (UniProt P25098). Briefly: GRK2 binders displacing RNA aptamer, biochemical, validation, human GRK2, bead flow cytometry (AID 488806;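 active = aptamer binding inhibition above 30%, about 3 SD of noise from non-fluorescent compounds; inactive = inhibition at or below 30%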). Particulars: bead-bound GRK2, FAM-aptamer displacement, at 10 µM, stronger effect = higher value.
Test [14] addresses Beta-2 adrenergic receptor (Homo sapiens) (UniProt P07550). Briefly: agonist-induced loss of surface beta2AR – cell-based, FAP fluorogen, flow cytometry, validation set, pilot screen (AID 504459;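 active = percent response above 42, roughly 3 SD of non-fluorescent test compounds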;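 also: agonist-driven loss of surface beta2AR via internalization measured by FAP dye flow cytometry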). Particulars: Am2.2-beta2AR cells, at 10 µM, stronger effect = higher value.
The target in test [15] is AP-2 complex subunit beta (Homo sapiens) (UniProt P63010). Briefly: beta-arrestin/AP2 interaction blockers – biochemical, validation set, GST-AP2 beads, flow cytometry, pilot screen (AID 504541;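 active = inhibition above 54%, about 3 SD of non-fluorescent compounds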;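 also: AP2 carries R879A mutation and is captured from E. coli lysate; bead-bound FITC arrestin peptide fluorescence measuring arrestin peptide binding to AP2; 0% = DMSO wells and 100% = excess unlabeled arrestin peptide control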). The following applies: FITC arrestin peptide, at 10 µM, stronger effect = higher value.
Test [16] can be described thus: cytosolic pH regulators acting via V-ATPase – S. cerevisiae, pHLuorin, HTS validation (AID 504600; in the data active = response above about 15%;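 also: plate controls were DMSO for no effect and reference compound for full effect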). The following applies: V-ATPase proton transport, at 10 µM, stronger effect = higher value.
The subject of test [17] is anti-desmoglein-3 scFv antibody binding to human DSG3. Briefly: blockers of pathogenic pemphigus antibody–desmoglein-3 binding – biochemical, validation compound set, bead-based, flow cytometry, pilot screen (AID 588368;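 active = binding below the plate cutoff, the plate median minus 3 SD, with a reading above zero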;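 also: signal is the median channel fluorescence of bead-bound GFP antibody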). Particulars: Protein G beads, DSG3-Fc, scFv-GFP binding, at 10 µM, stronger effect = lower value.
Test [18] concerns Botulinum neurotoxin type F light chain protease (Clostridium botulinum). Briefly: Clostridium botulinum type F light chain protease inhibitors, microsphere substrate cleavage, validation (AID 588459; call rule not given here). Particulars: multiplex microsphere protease substrate cleavage assay, flow cytometry; at 10 µM; stronger effect = higher value.
In test [19] the target is Botulinum neurotoxin type A (Clostridium botulinum) (UniProt P0DPI0). Briefly: BoNT/A light chain protease inhibitors, biochemical, multiplex microsphere flow cytometry, validation set (AID 588460; call rule not given here). The following applies: at 10 µM, stronger effect = higher value.
Test [20] addresses Lethal factor (Bacillus anthracis) (UniProt P15917). Briefly: Bacillus anthracis lethal factor inhibition, microsphere flow cytometry protease assay, validation at 10 µM (AID 588461; call rule not given here). The following applies: multiplex microsphere protease cleavage assay, stronger effect = higher value.
Test [21] can be described thus: Nile Red efflux blockade in pump-expressing yeast – validation compound set, multiplex, phenotypic, pilot screen (AID 588506;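 active = efflux inhibition above 0.42, the validation set average plus 4 SD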;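 also: Nile Red retained in cells so higher fluorescence means more efflux inhibition; 0 = negative control wells and 1 = enniatin B 25 µM full block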). Particulars: S. cerevisiae pump-expressing triplex, Nile Red efflux flow cytometry; at 10 µM; stronger effect = higher value.
Test [22] has as its target ATP-binding cassette sub-family B member 6 (Homo sapiens) (UniProt Q9NP58). Briefly: blockers of ABCB6-driven porphyrin uptake – K562-ABCB6 cells, flow cytometry, validation set, pilot screen (AID 588550;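 active = inhibition above the screen-wide mean plus 3 SD, about 51%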;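 also: 0% = DMSO wells and 100% = benzethonium chloride 70 µM positive control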). Particulars: K562-ABCB6 porphyrin accumulation, 1 h, at 10 µM, stronger effect = higher value.
The nature of test [23]: AML differentiation inducers, ER-HoxA9 marrow cells – cell-based, GFP/MAC1 double positive, flow cytometry, validation set, primary screen (AID 588685;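 active = differentiation response of at least 50%, scaled between solvent and reference control, from cells with both markers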;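 also: compound exposure lasts four days before antibody staining and flow analysis; 0% = DMSO wells and 100% = 5 µM fulvestrant positive control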). Particulars: stronger effect = higher value.
Test [24] can be described thus: yeast AGP1-GFP level changes, GLN3 branch – cell-based, multiplex flow cytometry, S. cerevisiae, primary screen (AID 1887;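 active = GFP signal above the screen-wide mean plus 3 SD, that is over about 124.5% of the solvent control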;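 also: AGP1-GFP fusion strain of S. cerevisiae within a five-strain barcoded multiplex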). The following applies: 3 h, at 10 µM, stronger effect = higher value.
[25] abbreviates: measured here: daughter cell gate.
[26] abbreviates: measured here: mother cell gate.
Setting [27] is: measured here: daughter cell gate response.
Setting [28] is: measured here: mother cell gate response.

This note sets out measurements from PubChem BioAssay.

Records with an inconclusive call do not appear. The source made the active and inactive calls.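 The calls were made as follows, unless noted: active = GFP response above 150% of the DMSO level; inconclusive = fewer than 70 events counted for a yeast strain; inactive = the rest.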

Sequence of Integrin beta-1 (Homo sapiens) + Integrin alpha-4 (Homo sapiens) (P05556 whole entry, looked up): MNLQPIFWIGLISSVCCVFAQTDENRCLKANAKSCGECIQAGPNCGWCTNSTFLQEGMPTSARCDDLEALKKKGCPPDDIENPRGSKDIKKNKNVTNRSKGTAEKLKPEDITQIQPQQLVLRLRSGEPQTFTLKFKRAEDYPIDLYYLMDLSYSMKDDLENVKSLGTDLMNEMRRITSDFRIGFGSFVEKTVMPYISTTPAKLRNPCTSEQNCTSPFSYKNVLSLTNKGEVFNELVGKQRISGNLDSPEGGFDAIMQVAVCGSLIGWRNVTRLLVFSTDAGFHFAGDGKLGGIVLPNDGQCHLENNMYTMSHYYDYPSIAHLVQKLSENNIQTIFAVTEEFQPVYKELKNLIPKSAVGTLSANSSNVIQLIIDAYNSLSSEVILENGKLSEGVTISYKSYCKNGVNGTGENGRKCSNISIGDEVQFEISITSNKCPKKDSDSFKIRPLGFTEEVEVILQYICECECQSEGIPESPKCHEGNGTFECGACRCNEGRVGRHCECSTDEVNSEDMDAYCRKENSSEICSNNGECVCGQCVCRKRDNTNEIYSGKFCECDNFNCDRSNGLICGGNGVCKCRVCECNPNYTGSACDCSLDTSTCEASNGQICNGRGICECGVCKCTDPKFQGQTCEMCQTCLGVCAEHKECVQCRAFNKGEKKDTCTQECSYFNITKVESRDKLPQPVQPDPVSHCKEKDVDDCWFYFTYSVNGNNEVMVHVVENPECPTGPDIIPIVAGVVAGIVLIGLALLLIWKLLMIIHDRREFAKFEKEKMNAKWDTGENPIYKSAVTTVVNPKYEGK
Sequence of Integrin beta-1 (Homo sapiens) + Integrin alpha-4 (Homo sapiens) (P13612 whole entry, looked up): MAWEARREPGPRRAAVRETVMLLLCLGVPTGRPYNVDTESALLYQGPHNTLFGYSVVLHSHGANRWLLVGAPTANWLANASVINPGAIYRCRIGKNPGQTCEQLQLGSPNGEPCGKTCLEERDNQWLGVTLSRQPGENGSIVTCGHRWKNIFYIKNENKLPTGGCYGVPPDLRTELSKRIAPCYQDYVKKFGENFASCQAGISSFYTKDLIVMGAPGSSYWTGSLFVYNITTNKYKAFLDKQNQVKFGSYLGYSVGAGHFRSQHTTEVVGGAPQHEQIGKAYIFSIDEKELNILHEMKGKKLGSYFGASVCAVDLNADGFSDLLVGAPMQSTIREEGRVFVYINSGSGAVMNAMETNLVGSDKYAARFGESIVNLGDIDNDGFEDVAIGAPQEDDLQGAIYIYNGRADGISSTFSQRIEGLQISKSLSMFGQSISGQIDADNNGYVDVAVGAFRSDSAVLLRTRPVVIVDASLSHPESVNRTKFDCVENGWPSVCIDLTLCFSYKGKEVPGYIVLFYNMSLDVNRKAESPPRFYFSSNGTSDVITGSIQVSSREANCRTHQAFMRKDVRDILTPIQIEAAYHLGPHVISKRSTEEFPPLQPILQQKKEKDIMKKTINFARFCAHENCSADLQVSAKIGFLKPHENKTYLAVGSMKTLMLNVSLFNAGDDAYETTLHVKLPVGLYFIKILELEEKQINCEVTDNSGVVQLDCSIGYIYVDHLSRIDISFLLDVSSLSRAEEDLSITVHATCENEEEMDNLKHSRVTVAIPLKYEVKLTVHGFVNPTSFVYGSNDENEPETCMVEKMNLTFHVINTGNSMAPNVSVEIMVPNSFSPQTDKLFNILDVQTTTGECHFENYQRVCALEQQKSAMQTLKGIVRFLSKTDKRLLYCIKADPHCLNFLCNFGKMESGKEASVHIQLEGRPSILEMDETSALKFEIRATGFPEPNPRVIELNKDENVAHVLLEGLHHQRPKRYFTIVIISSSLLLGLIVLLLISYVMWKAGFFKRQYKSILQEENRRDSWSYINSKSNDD
Sequence of ATP-binding cassette sub-family B member 6 (Homo sapiens) (Q9NP58 whole entry, looked up): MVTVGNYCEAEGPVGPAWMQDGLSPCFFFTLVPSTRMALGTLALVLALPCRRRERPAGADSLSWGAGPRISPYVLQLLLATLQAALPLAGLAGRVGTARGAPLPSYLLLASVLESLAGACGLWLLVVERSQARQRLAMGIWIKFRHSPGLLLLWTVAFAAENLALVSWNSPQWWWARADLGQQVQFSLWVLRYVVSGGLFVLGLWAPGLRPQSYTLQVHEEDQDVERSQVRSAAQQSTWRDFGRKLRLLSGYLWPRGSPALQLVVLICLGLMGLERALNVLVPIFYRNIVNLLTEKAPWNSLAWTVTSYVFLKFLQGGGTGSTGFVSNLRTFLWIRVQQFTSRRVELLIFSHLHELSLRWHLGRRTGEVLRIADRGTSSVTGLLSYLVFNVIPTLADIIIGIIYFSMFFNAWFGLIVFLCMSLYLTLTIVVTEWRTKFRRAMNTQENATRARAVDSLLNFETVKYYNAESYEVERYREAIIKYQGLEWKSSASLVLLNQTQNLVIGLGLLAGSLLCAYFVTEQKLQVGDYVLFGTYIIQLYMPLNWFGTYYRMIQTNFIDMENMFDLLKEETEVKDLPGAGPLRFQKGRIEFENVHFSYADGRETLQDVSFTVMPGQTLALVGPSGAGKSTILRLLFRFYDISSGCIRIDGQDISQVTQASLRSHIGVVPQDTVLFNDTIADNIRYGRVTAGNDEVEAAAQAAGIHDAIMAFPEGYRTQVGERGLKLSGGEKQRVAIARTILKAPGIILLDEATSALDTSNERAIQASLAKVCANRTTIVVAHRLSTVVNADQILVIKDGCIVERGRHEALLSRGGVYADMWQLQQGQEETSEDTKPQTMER
Sequence of AP-2 complex subunit beta (Homo sapiens) (P63010 whole entry, looked up, one chain of several): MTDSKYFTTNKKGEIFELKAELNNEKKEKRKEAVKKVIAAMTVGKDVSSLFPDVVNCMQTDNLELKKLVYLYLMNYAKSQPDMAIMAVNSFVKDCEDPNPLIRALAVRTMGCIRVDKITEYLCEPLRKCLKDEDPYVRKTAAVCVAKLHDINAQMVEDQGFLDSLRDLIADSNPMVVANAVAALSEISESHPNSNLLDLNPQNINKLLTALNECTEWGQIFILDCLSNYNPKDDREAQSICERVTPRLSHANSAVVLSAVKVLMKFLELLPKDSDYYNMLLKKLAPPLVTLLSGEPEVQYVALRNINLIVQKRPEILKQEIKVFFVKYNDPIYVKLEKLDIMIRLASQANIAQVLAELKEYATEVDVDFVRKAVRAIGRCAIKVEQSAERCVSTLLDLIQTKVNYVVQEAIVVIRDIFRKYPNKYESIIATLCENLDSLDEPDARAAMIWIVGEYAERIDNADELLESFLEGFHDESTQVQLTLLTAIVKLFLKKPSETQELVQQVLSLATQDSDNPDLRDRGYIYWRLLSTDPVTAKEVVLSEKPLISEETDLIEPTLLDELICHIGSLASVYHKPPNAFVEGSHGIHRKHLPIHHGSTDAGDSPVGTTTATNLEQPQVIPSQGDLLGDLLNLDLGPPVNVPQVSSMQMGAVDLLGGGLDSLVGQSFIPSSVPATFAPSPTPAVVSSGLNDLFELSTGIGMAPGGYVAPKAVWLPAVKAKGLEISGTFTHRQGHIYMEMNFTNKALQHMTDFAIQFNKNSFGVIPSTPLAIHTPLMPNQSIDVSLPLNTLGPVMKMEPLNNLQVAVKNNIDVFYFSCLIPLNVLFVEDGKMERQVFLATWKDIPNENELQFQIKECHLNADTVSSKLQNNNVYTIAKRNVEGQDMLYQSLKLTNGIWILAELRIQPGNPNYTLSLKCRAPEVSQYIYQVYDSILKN
Sequence of Beta-2 adrenergic receptor (Homo sapiens) (P07550 whole entry, looked up): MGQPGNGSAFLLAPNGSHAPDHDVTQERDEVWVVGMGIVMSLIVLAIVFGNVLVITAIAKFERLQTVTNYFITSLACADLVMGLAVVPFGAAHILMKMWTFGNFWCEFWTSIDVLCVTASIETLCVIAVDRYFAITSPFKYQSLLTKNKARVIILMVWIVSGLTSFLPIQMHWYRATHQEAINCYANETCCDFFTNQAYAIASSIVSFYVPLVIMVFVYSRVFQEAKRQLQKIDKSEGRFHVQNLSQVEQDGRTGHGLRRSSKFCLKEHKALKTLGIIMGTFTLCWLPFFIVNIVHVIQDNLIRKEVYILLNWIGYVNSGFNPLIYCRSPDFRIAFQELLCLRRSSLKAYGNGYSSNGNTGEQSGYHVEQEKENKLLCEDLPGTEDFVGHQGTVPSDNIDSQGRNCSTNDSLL
Sequence of Beta-adrenergic receptor kinase 1 (Homo sapiens) (P25098 whole entry, looked up): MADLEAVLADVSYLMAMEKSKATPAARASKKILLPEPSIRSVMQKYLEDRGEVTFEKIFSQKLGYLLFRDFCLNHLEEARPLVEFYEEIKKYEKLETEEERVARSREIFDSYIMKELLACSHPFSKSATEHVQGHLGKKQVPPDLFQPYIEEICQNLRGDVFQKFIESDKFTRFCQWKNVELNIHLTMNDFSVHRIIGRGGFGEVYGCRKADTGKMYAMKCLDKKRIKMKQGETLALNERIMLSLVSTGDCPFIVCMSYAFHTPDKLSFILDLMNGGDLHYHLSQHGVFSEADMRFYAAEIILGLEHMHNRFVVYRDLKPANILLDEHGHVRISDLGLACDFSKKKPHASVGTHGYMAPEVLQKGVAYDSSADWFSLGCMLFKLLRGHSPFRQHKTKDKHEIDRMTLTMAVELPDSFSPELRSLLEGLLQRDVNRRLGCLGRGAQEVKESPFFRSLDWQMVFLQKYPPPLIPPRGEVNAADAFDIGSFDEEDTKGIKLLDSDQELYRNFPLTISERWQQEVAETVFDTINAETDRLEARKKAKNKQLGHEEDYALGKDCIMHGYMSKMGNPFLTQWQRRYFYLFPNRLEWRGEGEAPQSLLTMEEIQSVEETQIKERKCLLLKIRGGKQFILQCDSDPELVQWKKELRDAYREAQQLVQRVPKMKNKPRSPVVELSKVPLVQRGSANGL

In the case of `O=C1/C(=C\c2ccc(Cl)c(Cl)c2)N2CCC1CC2`, the GFP response vs DMSO in test [1] was 102% (inactive); in [1] (setting [25]), 101%; in test [1] (setting [26]), 99.1%; in [3] it was 92.6% (inactive). In addition, the GFP response relative to DMSO is 124% (inactive) in test [2], 119% in test [2] (setting [27]) and 130% in [2] (setting [28]). Moreover, the GFP response, % of DMSO in test [4] is 95.5% (inactive); in test [5], 100% (inactive); in test [5] (setting [25]), 101%; in [5] (setting [26]) it was 96.8%.

One may read the inhibition as the drop in the measured response relative to a control, in per cent. Regarding `CCN1CC2(COC(=O)c3ccccc3N)CCC(OC)C34C5CC6C(OC)CC(O)(C5C6OC)C(O)(C(OC)C23)C14` (stereo not given), the percent of DMSO control GFP in test [6] was 91.1% (inactive). For the same molecule, the results for the GFP response vs DMSO in test [7] and in [9] were 120% (inactive) and 86.4% (inactive), respectively. The percent response of DMSO control in [8] is 96.6% (inactive). The same molecule registered a double positive events in [10] of 68.8%. Further, the vesicle binding response in test [10] is 247% (inactive). The inhibition is 5.49% (inactive) in [11]; 4.65% (inactive) in test [15]; 1.9% (inactive) in [18]; 0.1% (inactive) in [19]; -9.8% (inactive) in test [20]; 8% (inactive) in test [22]. Further, the superoxide response (% of plate) in test [12] is 99.8% (inactive). The aptamer binding inhibition in test [13] was 2% (inactive). The response in test [14] is -0.45% (inactive); in test [16], 5.45% (inactive). Also, in test [17], the binding (% of control) is 101% (inactive). Also, the efflux inhibition (fraction of control) in test [21] was -0.42 (inactive). Further, the differentiation response in test [23] was 9.83% (inactive).

In the case of `O=c1[nH]c(=S)n(-c2ccccc2)c(O)c1/C=N/N1CCOCC1`, the GFP response vs DMSO in [1] was 102% (inactive); in [1] (setting [25]), 103%; in test [1] (setting [26]) it was 102%; in test [3] it was 99% (inactive). Also, the GFP response relative to DMSO in test [2] is 95.7% (inactive); in test [2] (setting [27]), 97.5%; in [2] (setting [28]) it was 96.2%. Also, the GFP response, % of DMSO in test [4] is 99.8% (inactive); in test [5], 100% (inactive); in [5] (setting [25]), 103%; in test [5] (setting [26]) it was 99.3%.

On to `CCOC(=O)c1cncn1C(C)c1ccccc1` (stereo not given), for which the percent of DMSO control GFP in test [6] was 104% (inactive). For the same molecule, in [8], the percent response of DMSO control is 106% (inactive). In addition, the GFP response vs DMSO in test [9] was 80.2% (inactive). Further, the GFP response, % of DMSO in test [24] was 95% (inactive). The molecule further returned a double positive events in test [10] of 60%. Also, the vesicle binding response in [10] is 404% (inactive). The inhibition is 7.85% (inactive) in test [11], -10.9% (inactive) in test [15] and 12% (inactive) in test [22]. Besides, in [12], the superoxide response (% of plate) was 97% (inactive). Moreover, the aptamer binding inhibition in test [13] is 4% (inactive). Moreover, the response is -9.36% (inactive) in [14] and 2.71% (inactive) in [16]. For the same molecule, in test [17], the binding (% of control) was 101% (inactive). The efflux inhibition (fraction of control) in test [21] is 0.27 (inactive). Also, in [23], the differentiation response is 2.2% (inactive).

In the case of `O=[N+]([O-])c1ccc(N2CCNCC2)cc1Sc1ccccn1`, the GFP response vs DMSO in test [1] was 98.4% (inactive); in test [1] (setting [25]) it was 98.4%; in test [1] (setting [26]), 99.4%; in [3], 97.8% (inactive). Moreover, the values for the GFP response relative to DMSO in [2], in test [2] (setting [27]) and in [2] (setting [28]) were 91.4% (inactive), 92.5% and 91.1%, respectively. Also, the GFP response, % of DMSO was 97.2% (inactive) in test [4], 96.5% (inactive) in test [5], 96.5% in test [5] (setting [25]) and 95.5% in test [5] (setting [26]).

Take `CN1CCN(c2ccc([N+](=O)[O-])c(Sc3ccccn3)c2)CC1`: the GFP response vs DMSO in [1] was 98.4% (inactive); in test [1] (setting [25]) it was 98.9%; in test [1] (setting [26]), 99.5%; in test [3] it was 105% (inactive). The figures for the GFP response relative to DMSO in test [2], in test [2] (setting [27]) and in [2] (setting [28]) were 95.4% (inactive), 96% and 95.1%, respectively. Besides, the GFP response, % of DMSO is 98% (inactive) in test [4], 103% (inactive) in test [5], 103% in test [5] (setting [25]) and 102% in [5] (setting [26]).

`N#CC(C#N)=NNc1ccc(-n2ccc(C(F)(F)F)n2)cc1`: the GFP response vs DMSO is 98% (inactive) in test [1], 97.6% in [1] (setting [25]), 96.9% in [1] (setting [26]) and 114% (inactive) in test [3]. Also, the GFP response relative to DMSO in test [2] (100 means same as DMSO control) is 111% (inactive); in test [2] (measured here: daughter cell gate response, 100 means same as DMSO control), 104%; in test [2] (measured here: mother cell gate response, 100 means same as DMSO control), 111%. The GFP response, % of DMSO is 102% (inactive) in test [4], 97.2% (inactive) in test [5], 97.6% in test [5] (setting [25]) and 97.1% in test [5] (setting [26]).
